The record followed here is PubChem BioAssay AID652256 (National Center for Advancing Translational Sciences (NCATS), 2013).

Molecules are shown by their SMILES. The list shows a part of the results. The source made the active and inactive calls.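 Rule for the calls: active = a half-inhibiting concentration could be measured and was below 100 µM; inactive = the rest.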

In this experiment the test system is Thioredoxin reductase 1 (TXNRD1), rat. The experiment can be described thus: qHTS Assay for Inhibitors of Mammalian Selenoprotein Thioredoxin Reductase 1 (TrxR1): DTNB Assay. The conditions noted are these: purified TrxR1, DTNB reduction, A412. An excerpt:
The selenoprotein thioredoxin reductase (TrxR; EC 1.8.1.9) is a FAD containing homodimeric pyridine nucleotide-disulfide oxidoreductase with many cellular roles. Together with NADPH and its prime substrate thioredoxin (Trx), the enzyme forms the core of the Trx system. The mammalian Trx system exerts a wide spectrum of functions including redox regulation, antioxidant defense, regulation of transcription factors as well as support of cell growth and replication. Many of these functions involve the reduction of Trx, which may subsequently reduce a number of different substrates including ribonucleotide reductase, peroxiredoxins or NFkB. Mammalian TrxR itself also has a broad substrate specificity, reducing both protein and non-protein substrates, including low molecular weight compounds such as dehydroascorbate, lipoic acid, ubiquinone, and juglone. In addition, several drugs in clinical use for anticancer treatment are indeed known to target TrxR1. This orthogonal DTNB assay seeks to further characterize cherry picks. […]
15 nM TrxR1 is reduced by 250 microM NADPH in TE buffer [50 mM Tris-HCl (pH 7.5), 2 mM EDTA] in a 96-well microtiter plate. […] During compound incubation, NADPH consumption is followed by the decrease in absorbance at 340 nm using a VersaMax microplate reader (Molecular Devices) to determine substrate potential of the compound. […]

`COc1ccc(-c2nc(CS(=O)CC(=O)N3CCC4(CC3)OCCO4)c(C)o2)cc1` (stereo unspecified): the Potency is 1460 nM (active).
